# Screens as filed in PubChem.
# In the library only some 3.2% were active in any assay of this set; here they are far more common.
# MsrA act – bovine methionine sulfoxide reductase A activation | purified bovine MsrA, absorbance read-out | activation, % at 10.6 µM | hit rate 0.3% among 360,000 | AID 602163; in the data active = activation above about 7.5%
# NadD inh – inhibitors of Staphylococcus aureus NadD; purified NadD enzyme, colorimetric absorbance read-out; inhibition, % at 20 µM; hit rate 0.78% among 360,000; AID 602399; in the data active = inhibition above about 26%
# DSG3 Ab inh – inhibitors of pemphigus antibody binding to human desmoglein-3. binding (percent of control), % at 10 µM. AID 588358. hit rate 0.48% among 310,000. P32926. DSG3-coupled beads, scFv-anti-DSG3-GFP binding, flow cytometry; active compounds read low;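 active = binding more than 3 SD below its plate's average and above zero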;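 note: hits lower antibody fragment binding to DSG3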
# DAGLB inh – blocks human DAGLB lipase activity | Q8NCG7 | HEK293T DAGLB membrane lysate, EnzChek fluorogenic substrate | inhibition, % at 5.17 µM | hit rate 0.059% among 340,000; in the data active = inhibition above about 34%
# Target sequence (Q8NCG7 whole entry, looked up): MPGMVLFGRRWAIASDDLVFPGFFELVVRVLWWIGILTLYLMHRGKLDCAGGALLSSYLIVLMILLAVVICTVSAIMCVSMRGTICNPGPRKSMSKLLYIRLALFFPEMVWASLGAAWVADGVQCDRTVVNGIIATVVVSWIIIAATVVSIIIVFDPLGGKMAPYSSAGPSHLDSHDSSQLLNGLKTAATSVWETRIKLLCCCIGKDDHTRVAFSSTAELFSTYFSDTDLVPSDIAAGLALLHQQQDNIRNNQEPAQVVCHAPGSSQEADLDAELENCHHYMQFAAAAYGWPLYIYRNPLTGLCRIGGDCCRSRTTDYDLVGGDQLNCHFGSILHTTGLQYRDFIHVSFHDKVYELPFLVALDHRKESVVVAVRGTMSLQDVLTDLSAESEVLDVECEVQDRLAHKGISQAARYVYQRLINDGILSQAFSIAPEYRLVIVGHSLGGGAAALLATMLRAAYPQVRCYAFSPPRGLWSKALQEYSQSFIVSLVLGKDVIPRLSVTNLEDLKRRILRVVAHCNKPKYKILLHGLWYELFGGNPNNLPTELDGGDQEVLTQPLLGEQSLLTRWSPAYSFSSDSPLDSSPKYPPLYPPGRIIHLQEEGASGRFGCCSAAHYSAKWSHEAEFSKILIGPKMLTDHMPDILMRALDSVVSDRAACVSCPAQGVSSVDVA
# MsrA inhibitor – bovine MsrA inhibition; purified bovine MsrA, absorbance read-out; inhibition, % at 15.5 µM; hit rate 0.75% among 360,000; AID 651718; in the data active = inhibition above about 4.5%
# rCAG RNA binder – molecules binding r(CAG) RNA repeats; inhibition, % at 3 µM; r(CAG) RNA repeat, TO-PRO-1 dye displacement fluorescence; hit rate 1.3% among 370,000;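 active = inhibition above the plate cutoff, the mean of all test compounds on that plate plus 3 SD, cut at about 35% in these data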;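 note: higher means more dye released from RNA so lower well fluorescence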
# rCAG binder conf – r(CAG) RNA repeat binding, confirmation | shares compounds with rCAG RNA binder | TO-PRO-1 dye displacement fluorescence | inhibition, % at 3 µM | hit rate 70% among 4,300;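 active = inhibition above a per-plate cutoff, the mean inhibition of sample wells plus 3 SD, cut at about 35% in these data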;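 note: loss of TO-PRO-1 fluorescence as compound displaces dye from 1x1 AA loop RNA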
# dCAG dye counter – disrupts DNA CAG TO-PRO-1 complex, flagging rCAG hits; shares compounds with rCAG RNA binder; d(CAG) DNA oligo TO-PRO-1 dye displacement, fluorescence; inhibition, % at 3 µM; hit rate 94% among 4,300;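 active = inhibition above its plate's cutoff, the mean test-well inhibition plus 3 SD, cut at about 4.8% in these data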;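 note: hits displace the dye from DNA and so lower well fluorescence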
# DNA CAG DR – disrupts DNA CAG TO-PRO-1 complex in dose response; DNA CAG/GTC duplex TO-PRO-1 dye displacement fluorescence; IC50, µM; shares compounds with rCAG RNA binder; hit rate 20% among 250; in the data active = IC50 below about 10 µM
# Numbers stand for hits; n = inactive; x = no result given.
SMILES,MsrA act,NadD inh,DSG3 Ab inh,DAGLB inh,MsrA inhibitor,rCAG RNA binder,rCAG binder conf,dCAG dye counter,others
O=C(Nc1nc(-c2ccccn2)cs1)c1ccc(F)c(S(=O)(=O)N2CCOCC2)c1,n,n,n,n,n,n,x,x,
COC(=O)CCC1NC(=O)C(Cc2c[nH]c3ccccc23)NC(=O)C2CC(=O)OC(C)C(NC(=O)C(C)NC(=O)C3CCCN3C(=O)C3CCCN3C(=O)C(C)NC(C)=O)C(=O)NC(CC(C)C)C(=O)NC(CCCCNC(=O)CCC(C(=O)NC(Cc3ccc(O)cc3)C(=O)O)NC1=O)C(=O)NC(Cc1c[nH]c3ccccc13)C(=O)N1CCCC1C(=O)NC(CO)C(=O)N2 (stereo unspecified),x,x,x,x,x,n,x,x,
COc1cc(C)ccc1S(=O)(=O)NC(=O)C1(C)CCN1C(=O)c1ccc(C2CCCCC2)cc1 (stereo unspecified),n,n,x,x,n,40.5,38.0,8.3,
CCCCCCCCCC(=O)N1c2ccccc2NC(=O)C1CC(=O)Nc1ccc(C(=O)O)cc1 (stereo unspecified),n,n,n,n,n,74,70,30,
CCCCOc1ccc(S(=O)(=O)NC(=O)C2(C)CCN2C(=O)CCc2ccccc2)cc1 (stereo unspecified),n,n,x,x,n,39,n,7.2,
C=C1c2cccc(O)c2C(O)=C2C(=O)[C@]3(O)C(O)=C(C(N)=O)C(=O)[C@@H](N(C)C)[C@@H]3[C@@H](O)[C@H]12,n,n,n,n,n,84.7,n,9.8,
O=C(Nc1cccc(C(F)(F)F)c1)C(Sc1n[nH]c(=O)[nH]c1=O)c1ccccc1 (stereo unspecified),n,n,n,n,n,39,38,12,
NC(CCc1ccccc1)c1csc(NC(=O)Nc2cccc(Cl)c2)n1 (stereo unspecified),n,n,x,x,n,47,40,9.8,
C=CCN1[C@H](C#N)[C@@H](c2ccccc2)[C@H]1CO,x,x,x,x,x,n,x,x,
O=C(O)/C(=C\c1ccc(Cl)c([N+](=O)[O-])c1)c1ccc(S(=O)(=O)N2CCCCC2)s1,n,n,n,n,n,38,68,29,
C#CCNC(=O)c1ccc2sc([C@@H]3O[C@H](CO)[C@H](O)[C@H](O)[C@H]3O)nc2c1,n,n,x,x,n,n,x,x,
CCc1nnc(NS(=O)(=O)c2ccc(NCc3cc(Cl)cc(Cl)c3O)cc2)s1,n,n,n,n,n,69.9,36.8,9.5,
O=c1[nH]c2cc(S(=O)(=O)CCO)ccc2o1,n,n,n,n,n,36,n,n,
S=c1[nH]nc(COc2ccccc2)n1/N=C/C(Cl)=C/c1ccccc1,n,n,x,n,n,51.6,72.3,34.4,DNA CAG DR=n
C[C@H]1C2CC(OC(=O)Nc3cccc(F)c3)C(C2)[C@H]2CCCCN21 (stereo partly specified),x,x,x,x,x,n,x,x,
CCC(C)NS(=O)(=O)c1ccc2[nH]c(=O)oc2c1 (stereo unspecified),x,x,x,x,x,n,x,x,
C/C(=N\Nc1ccc(C(=O)O)cc1)c1ccc2c(c1)Nc1ccccc1S2,n,n,n,n,n,39,86,59,
CC1(C(=O)NS(=O)(=O)c2ccccc2)CCN1C(=O)c1ccccc1CCc1ccccc1 (stereo unspecified),n,n,x,x,n,40,n,6.5,
O=C(Nc1ccc(-c2nc3ccccc3[nH]2)cc1)c1ccccc1NS(=O)(=O)c1ccc(F)cc1,n,n,n,n,n,92,90,70,
O=S1(=O)c2ccc(Br)cc2OC[C@@H](c2ccccc2)N1Cc1cn(CCC2OCCO2)nn1,x,x,x,x,x,n,x,x,
O=C(Nc1ccc(S(=O)(=O)Nc2nccs2)cc1)c1nn(-c2ccc(F)cc2)ccc1=O,n,n,n,n,n,46,45,20,
CO[C@H]1CN(C)C(=O)c2cc(NC(=O)C3CCOCC3)ccc2OC[C@H](C)N(Cc2nccs2)C[C@H]1C,x,x,x,x,n,n,x,x,
COc1ccc2nc(N3C(=O)C(O)=C(C(=O)c4ccco4)C3c3ccc(C)o3)sc2c1 (stereo unspecified),n,n,n,n,n,54,59,19,
O=C(O)COc1ccccc1/C=N/NC(=O)Cc1csc(Nc2cccc(C(F)(F)F)c2)n1,n,n,n,x,n,59,55,17,
CCN(c1ccccc1)S(=O)(=O)c1ccc(C(=O)Nc2nnc(C3CC3)o2)cc1,n,n,n,n,n,n,x,x,
SMILES,MsrA act,NadD inh,DSG3 Ab inh,DAGLB inh,MsrA inhibitor,rCAG RNA binder,rCAG binder conf,dCAG dye counter,others
COc1ccc(N(C)S(=O)(=O)c2ccc(Cl)c(C(=O)NNC(=O)c3ccccc3O)c2)cc1,n,n,n,n,n,40.0,n,10.4,
CC(C)(C)c1ccc(CC(=O)N2CCC2(C)C(=O)NS(=O)(=O)Cc2ccccc2)cc1 (stereo unspecified),n,n,x,x,n,41.2,35.6,9.3,
CC(=O)Nc1ccc(S(=O)(=O)Nc2nc3ccccc3nc2Nc2cccc(O)c2)cc1,n,n,n,n,n,59,46,12,
CCOC(=O)C1CCN(C(=O)Nc2ccc3c(c2)nc(C)n3C)CC1,n,n,n,n,n,n,x,x,
CC(C)CN1C(=O)[C@]2(CC(=O)N(C)C2c2ccccc2)c2cc(-n3cc(CCc4ccccc4)nn3)ccc21 (stereo partly specified),x,x,x,x,x,n,x,x,
Cc1cc(C(=O)Nc2cccc3ccccc23)c(C)o1,n,n,x,n,n,n,x,x,
COc1cc(/C=C/C(=O)O)cc(S(=O)(=O)Nc2cc(C(F)(F)F)ccc2N2CCOCC2)c1OC,n,n,n,n,n,41.0,n,5.8,
FC(F)(F)c1ccccc1Cc1c(-c2ccc(Cl)cc2)nc2ccc(Br)cn12,n,n,x,x,n,64,n,n,
O=C(NCC(c1cccs1)N1CCOCC1)c1ccccc1NS(=O)(=O)c1cc([N+](=O)[O-])ccc1Cl (stereo unspecified),n,n,n,n,n,42.0,40.2,10.8,
CC(=O)Nc1cccc(-c2ccnc3c2CC(C)(C(=O)Nc2cccc(Oc4ccccc4)c2)O3)c1 (stereo unspecified),n,n,x,x,n,n,x,x,
CC(C)CC(=O)NNC(=S)Nc1ccc(S(N)(=O)=O)cc1,n,n,n,n,n,n,x,x,
CCCCc1c(-c2ccccc2OC)ncn1CCc1ccccc1Cl,n,n,x,x,n,n,x,x,
O=S(=O)(Nc1nc2ccccc2nc1NCC1CCCO1)c1cc(Cl)ccc1Cl (stereo unspecified),n,n,n,n,n,70.6,48.7,14.4,
Nc1nnc(-c2ccco2)s1,n,n,n,n,n,n,x,x,
Cc1cc2c(cc1C)-n1nnnc1C(N(C)CCc1ccccc1)C(=O)N2 (stereo unspecified),x,x,x,x,n,n,x,x,
CCOc1ccc(N2CC(C(=O)Nc3ccc(S(=O)(=O)Nc4nccs4)cc3)CC2=O)cc1 (stereo unspecified),n,n,n,n,n,49,n,12,
COc1ccc(NC(=O)CN2CCCCC2)c([N+](=O)[O-])c1,n,n,n,n,n,n,x,x,
O=C1/C(=C\c2ccco2)NC(=S)N1c1ccccc1,n,n,n,n,n,40,38,17,
CCCNC(=O)C1(C)CCN1C(=O)c1ccccc1CCc1ccccc1 (stereo unspecified),n,n,x,x,n,n,x,x,
Cc1cccc(C)c1-n1c(SCC(=O)Nc2ccc(C(=O)O)cc2)nnc1-c1cccc(S(=O)(=O)N(C)C)c1,n,n,n,n,n,38,n,n,
